High-throughput results: PubChem BioAssay, National Center for Advancing Translational Sciences (NCATS)
HT1080NT lethal – kills 2HG-producing HT-1080-NT fibrosarcoma cells; HT-1080-NT fibrosarcoma viability, CellTiter-Glo ATP luminescence, 48 h; AID 686970; Potency, µM (doses to about 46.1 µM), without a hit: at the top dose activity, negative = less viability, hits mostly cytotoxic; 1.6% of 360,000 active;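 also: NT is the 2HG producing partner of a matched IDH1 knockdown line; potency is read from the fitted curve at half-maximal effect; 0% = DMSO-treated cells and -100% = media-only wells without cells; nearly all actives have a fitted effect of over 55% in size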
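HT-1080-NT fibrosarcoma cells (2HG-overproducing), 750 cells/well in RPMI with 5% FBS, dosed after 2 h and incubated 48 h at 37C. CellTiter-Glo luminescence normalized to DMSO and no-cell wells; concentration-response curves fitted and classed.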
HT1080 IDH1KD tx – HT-1080 IDH1 knockdown cell toxicity (counter line); Potency, µM (series often up to 46.1 µM), inactives show at the top dose activity, negative = toxicity, usual class: cytotoxic; 2% of 360,000 active; AID 686971; HT-1080 IDH1 knockdown viability, ATP luminescence, 48 h;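 also: potency is read from the fitted curve at half-maximal effect; 0% = DMSO wells and -100% = cell-free medium wells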
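Cytotoxicity counter-line: IDH1KD HT-1080, 48 h, CellTiter-Glo. Curves classed by r2, magnitude and activity.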
TDP1 cell CPT – DT40-hTDP1 cell growth loss with CPT | chicken DT40 Tdp1-/-;hTDP1 cells + 20 nM CPT, ATP luminescence, 48 h | Potency, µM (highest dose often 46.2 µM), for the others: top-dose activity change, negative = growth inhibition, most hits filed as inhibitors | 12% of 420,000 active; also: potency is read from the fitted curve at half-maximal effect; nearly all actives have a fitted effect of over 55% in size
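Cell growth measured by CellTiter-Glo luminescence after a minimum 48 h, 37 C compound exposure with 20 nM CPT in Tdp1-knockout DT40 cells stably expressing hTDP1, seeded 400/well; qHTS titration format.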
TDP1 cell noCPT – qHTS for Inhibitors of human tyrosyl-DNA phosphodiesterase 1 (TDP1): qHTS in cells in absence of CPT. 15% of 420,000 active. Potency, µM (doses to about 46.2 µM), for the others: at the highest dose activity change, negative = growth inhibition, most hits filed as inhibitors. DT40 Tdp1-/- hTDP1 cells, no CPT, ATP luminescence, 48 h; also: potency is read from the fitted curve at half-maximal effect; nearly all actives have a fitted effect of over 55% in size
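DT40 Tdp1-/-;hTDP1 cells, no CPT (DMSO vehicle only), 400 cells/well; compounds pin-transferred; ≥48 hr, 37 °C; CellTiter-Glo 30 min RT dark, luminescence read.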
IL1B secr inh – blocks inflammasome-driven IL-1 beta release | THP-1 LPS/ATP IL-1B secretion, AlphaLISA, 16 h; stronger effect = lower value | activity change, % at 57.5 µM | 4.7% of 360,000 active | AID 743279; in the data active = activity change below about -50%; inconclusive = mostly about -30% to -49%
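Secreted IL-1B measured by AlphaLISA bead assay after 16 h compound exposure of THP-1 cells; compounds (final up to 57.5 uM) added 1 h before LPS (250 ng/mL) and ATP (1.25 mM) stimulation; lower signal means less secretion.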
Starred values were filed as active, the others as inactive; ? = inconclusive; . = no result given. The list is not random: actives were taken first. Their share in the collection is about 19%. Unless noted, calls follow the shape of the dose curve; as a rule, active = well fitted curve in the direction sought with a large enough effect; inconclusive = small, poorly fitted or top-dose-only effect, or another doubt; inactive = no such curve, though single readings can be large; an effect the other way counts as inactive or inconclusive. Unless noted, % is scaled to controls: 0 for no effect and ±100 for the full control effect.

SMILES	HT1080NT lethal	HT1080 IDH1KD tx	TDP1 cell CPT	TDP1 cell noCPT	IL1B secr inh
Clc1cccc(-c2cc3nc4c(c(N5CCN(c6cnccn6)CC5)n3n2)CCCC4)c1	9%	8%	23µM*	?	-15
CCOC(=O)c1cnc(-n2nc(C)cc2C)nc1NNc1nc(-c2ccccc2)cc(-c2ccccc2)n1	?	?	3.7µM*	3.3µM*	23
CCOc1ccccc1/C=N/Nc1cc(C)nc2ccc(C)cc12	2%	-1%	2%	-27%	-21
COc1ccc(NC(=O)CN2CCN(c3c(C)cccc3C)CC2)cc1	-29%	-26%	?	?	-13
O=C(Nc1ccccc1Cl)C1CCN(Cc2cnn(-c3ccccc3)c2-n2cccc2)CC1	-25%	?	16µM*	23µM*	-22
CC(C)(C)n1cnc2cc(NCc3cccs3)ccc21	2%	3%	?	-17%	-59*
O=C(CSc1ccc2ccccc2n1)N/N=C/c1ccccc1O	?	?	5.2µM*	5.8µM*	299
O=C(Nc1ccccc1F)c1ccc(Cn2nc(N3CCN(c4ccccc4)CC3)ccc2=O)o1	.	.	23µM*	15µM*	.
CCOC(=O)C1=C(C)n2c(s/c(=C3\C(=O)Nc4ccccc43)c2=O)=NC1c1ccc(OC)cc1 (stereo unspecified)	12%	14%	?	21µM*	30
CCOC(=O)N1CCC(n2c(SCC(=O)NCc3ccco3)nc3ccsc3c2=O)CC1	8%	-3%	23µM*	18µM*	33
c1ccc(Cn2c(CN3CCCC3)nc3ccccc32)cc1	-5%	-7%	?	16µM*	-20
COc1ccc(NC(=O)CN(c2cc(C)cc(C)c2)S(=O)(=O)c2c(C)n[nH]c2C)cc1	?	?	29µM*	?	-8
CCN1CCN(c2csc3ccc(Br)cc3c2=O)CC1	.	.	?	-27%	.
Cc1cccc(NS(=O)(=O)c2cccc(C(=O)N3CCN(c4ccccn4)CC3)c2)c1	1%	-11%	-30%	-28%	2
COC(=O)c1ccc(CNC(=O)C(Cc2ccccc2)NC(=O)c2ccccc2)cc1 (stereo unspecified)	2%	-1%	-23%	?	30
COC(=O)/C(C(C)=O)=C(\C=C\N(C)C)N(C)C	9%	7%	2%	2%	20
COc1cc(/C=C2\SC(N3CCc4ccccc4C3)=NC2=O)cc(OC)c1OC	1%	10%	21µM*	16µM*	-67*
Cc1ccc(C)c(CN2C(=O)c3ccccc3Sc3ccc(C(=O)NCc4ccc5c(c4)OCO5)cc32)c1	.	.	15%	-14%	.
CCCNC(=O)c1ccc2c(c1)N=C(CCC)c1ccccc1S2	.	.	1.2µM*	0.73µM*	.
FC(F)(F)c1cc(CN2CCCC3(CCNCC3)C2)cc(C(F)(F)F)c1	.	.	?	18µM*	.
Cc1cc(C)cc(NC(=O)C(Cc2ccccc2)N2Cc3ccccc3C2=O)c1 (stereo unspecified)	.	.	-18%	?	.
Cc1ccc(C(=O)C[n+]2ccc3ccccc3c2)cc1	-3%	-11%	?	15µM*	20
CCOc1cc(C2C(C(=O)OC)=C(C)NC3=C2C(=O)c2ccccc23)cc(Cl)c1O (stereo unspecified)	.	.	?	18µM*	.
Cc1c(C(=O)N(Cc2nccn2C)C(C)C)oc2c(F)cccc12	-3%	-4%	?	-28%	42
O=C(COC(=O)C1CCC(=O)N1)Nc1ccccc1OC(F)F (stereo unspecified)	13%	20%	20%	20%	0
